Source: PubChem BioAssay (several laboratories)
Anthrax LF prot – Bacillus anthracis LF protease inhibitors, primary screen, biochemical, multiplex microsphere, MLPCN library; multiplex microsphere protease cleavage assay; 360,000 compounds, 0.12% hits; inhibition, % at 10 µM; Lethal factor (Bacillus anthracis), P15917; also: plate controls were buffer without enzyme for full effect and enzyme alone for no effect
Bead autofluor – counter-screen for toxin protease inhibitors: compound fluorescence | fluorescence intensity (concentration not given with the values) | 360,000 compounds, 3.1% hits | compound autofluorescence counterscreen, microsphere flow cytometry; stronger effect = higher value; in the data active = fluorescence intensity above about 16000; inconclusive = no clear call, values can overlap the other calls
MazF activator – activators of E. coli MazEF toxin-antitoxin RNase, primary screen, biochemical, fluorescence, uHTS | Endoribonuclease toxin MazF (Escherichia coli (strain K12)), P0AE70 | FAM/BHQ RNA-DNA oligo cleavage fluorescence, 5 h | activation, % at 20 µM | 350,000 compounds, 0.32% hits | AID 504720, 2011; in the data active = activation above about 50%
BoNT A protease – BoNT/A light chain protease inhibitors, primary screen, biochemical, flow cytometry, MLPCN library; Botulinum neurotoxin type A light chain protease (Clostridium botulinum A str. ATCC 3502); multiplex microsphere protease substrate cleavage; inhibition, % at 10 µM; 360,000 compounds, 0.17% hits; AID 588499, 2011; also: plate controls were buffer without enzyme for full effect and enzyme alone for no effect
BoNT-F LC inh – BoNT/F light chain protease inhibitors, primary screen, biochemical, flow cytometry, MLPCN library; Botulinum neurotoxin type F light chain protease (Clostridium botulinum); Multiplex microsphere protease cleavage assay; inhibition, % at 10 µM; 360,000 compounds, 0.22% hits; AID 588497, 2011; in the data active = inhibition above about 35%, passing the limit was not always enough; inconclusive = no clear call, values can overlap the other calls; also: plate controls were buffer without enzyme for full effect and enzyme alone for no effect
* = called active by the depositor; u = inconclusive; x = no result shown; ! = a repeat was not active. A selection: hits, their analogues and other compounds. The true share with any hit is near 3.7%. Rule as the data show it, unless noted: active = inhibition above about 30%; inconclusive = no clear call, values can overlap the other calls; inactive = below that.

SMILES	Anthrax LF prot	Bead autofluor	MazF activator	BoNT A protease	BoNT-F LC inh
CCN(CC)C(=O)CSc1nc2ccccc2c(=O)n1CC	0	2757	13	0	2
CC[C@@H](C)[C@H](NC(=O)Cc1c(C)c2c(cc(C)c3c(C)c(C)oc32)oc1=O)C(=O)O	-11	3639	9	2	38*
CCOC(=O)c1cnn(-c2nc(-c3cccc(F)c3)cs2)c1C(F)(F)F	-3	19380*	-10	2	-2
CNC(=O)c1nn(-c2ccc(C)cc2)ccc1=O	-3	2354	2	0	-5
Cc1ccc(NC(=O)CSc2nnc(NC(=O)CN3CCOCC3)s2)cc1	-2	16377*	-3	0	5
COc1ccc(C=NCCc2ccc(OC)c(OC)c2)cc1OC	2	3972	2	0	-9
O=c1c(C(c2ccc(F)cc2)c2c(O)nc3n(c2=O)CCS3)c(O)nc2n1CCS2	10	4410	289*	4	u
COc1ccc(-n2c(SCC(=O)N3CCCCC3)nc(O)cc2=O)cc1	2	21636*	-12	-3	-3
CN(Cc1ccccc1)C(=O)CCNS(=O)(=O)c1ccc2c(c1)oc(=O)n2C	-1	20317*	-1	-1	-3
O=S(=O)(c1cccc(F)c1)N1CCN(Cc2ccc3c(c2)OCO3)CC1	-4	16310*	-2	1	4
Cc1ccc(C(=O)Nc2ccc(Br)c(C(F)(F)F)c2)cc1	-1	16589*	23	-1	-4
CCc1cc(-c2nnn(-c3cc(C(C)C)ccc3C)c2CC)ccc1-c1cn(CCc2c[nH]c3ccccc23)nn1	-2	3884	-4	0	-2
C[C@]12c3[nH]c4ccc(Cl)cc4c3CCN1C(=O)[C@@H](CC(=O)NCCC1=CCCCC1)C[C@@H]2C(=O)N1CCOCC1	-2	3468	5	0	-4
CSc1ccc(C(=O)Nc2cc(S(=O)(=O)N3CCOCC3)ccc2N2CCOCC2)cc1[N+](=O)[O-]	-4	3483	1	-1	-2
COC(=O)c1ccc(CSc2nc(C)nc3sc(C)c(C)c23)o1	0	22019*	-16	1	5
CCC(=O)N1CCN(c2ccc(NC(=O)c3cccs3)cc2)CC1	-3	17020*	11	-2	-8
C=C(C)C1CC=C(C)/C(=N/NC(=O)COc2cccc(C)c2)C1 (configuration not stated)	-3	17668*	3	-3	-8
Cc1ccccc1-n1nnnc1Sc1nnnn1-c1ccccc1	1	3503	4	0	-7
O=C1c2cccc3cccc(c23)C(=O)N1c1nccs1	-4	10549	7	0	11
O=C(NCc1ccco1)c1ccc(-c2ccc(F)c(F)c2)c2ccoc12	-4	3406	x	0	2
Cc1ccc(C2C(C#N)=C(N)Oc3n[nH]c(-c4cccs4)c32)cc1 (configuration not stated)	0	2846	5	1	1
CCOC(=O)c1[nH]c2ccccc2c1NC(=O)c1ccc(S(=O)(=O)N(C)C)cc1	-3	6050	5	0	0
CC1CCN(c2ccc3c(c2)S(=O)(=O)c2cccc(C(=O)NCc4cccc(F)c4)c2C3=O)CC1	8	3561	97*	14	8
Cn1nnnc1Sc1ncnc2scc(-c3cc4ccccc4o3)c12	5	3324	2	0	9
CC(O)(c1ccncc1)c1nc(-c2cccc(C(F)(F)F)c2)cs1 (configuration not stated)	-2	4000	x	0	-2
SMILES	Anthrax LF prot	Bead autofluor	MazF activator	BoNT A protease	BoNT-F LC inh
CCN(CC)C(=O)c1ccc2c(=O)n(Cc3ccc4c(c3)OCO4)c(=S)[nH]c2c1	-14	3321	13	-4	-26
COC(=O)C(C)(C)c1cccnc1C#N	-5	3850	11	0	3
CCOC(=O)CSc1nc2c(sc(=S)n2-c2ccc(OCC)cc2)c(=O)[nH]1	-5	4224	-3	0	3
COc1ccc(C(=O)Nc2ccc3c(c2)OCO3)cc1S(=O)(=O)N1CCOCC1	-6	3767	1	0	-6
Oc1ccccc1-c1ccn[nH]1	-8	3473	4	0	-6
CC(C)Cn1c(SCC(=O)NC2CC2)nc2ccccc21	0	2760	7	1	3
COc1ccc(CCNC(=O)C2CCN(Cc3nc(-c4ccccc4C)oc3C)CC2)cc1OC	-7	22311*	4	-2	-4
Cc1ccc2nc(SCC(=O)Nc3nnc(SCC(N)=O)s3)[nH]c2c1	-2	20623*	0	0	-1
CCCc1[nH]n(-c2nc3ccccc3s2)c(=O)c1C=NCC1CCCO1 (configuration not stated)	-6	19952*	2	5	6
CCOC(=O)c1c(CN2CCOCC2)n(C)c2cc(Br)c(O)c(CN(C)C)c12	-1	21896*!	0	u	-3
CCOC(=O)N1CCN(S(=O)(=O)c2ccc(C)c(C)c2)CC1	1	23015*	-8	u	3
CS(=O)(=O)c1nc2ccccc2n1Cc1ccccc1	1	23807*	5	-1	0
O=c1/c(=C/c2ccco2)sc2n1CN(c1ccccc1)CN=2	-1	2362	3	0	-11
NS(=O)(=O)c1ccc(NC(=O)NC2CCCCC2)cc1	-3	2005	5	0	-5
CCOC(=O)C1=C(CSCC(=O)OC)NC(=O)NC1c1cc(C)ccc1C (configuration not stated)	-9	22020*	-2	2	2
Cn1c(=O)[nH]c(=O)c2c1nc(N1CCc3ccccc3C1)n2CCSc1nc2ccccc2s1	-2	16749*	-46	0	-1
CCn1c(COc2ccc(C)cc2)nnc1SCC(=O)Nc1cc(OC)ccc1OC	-5	22615*	4	1	3
CCCc1nnc(NC(=O)CCC(=O)NCc2ccccc2OC)s1	-2	22157*	-3	0	0
